Several values for one entry are separate records, joined by “and”; a condition that tells them apart may be missing. Equal entries are not always repeated. Activity calls are given as the source filed them. How the source made its calls: active means hit-call score of the fitted dose curve at least 0.9, where 1 is the maximum; inactive means score below 0.9.

Read-out in this experiment: TIMP metallopeptidase inhibitor 1 (TIMP1), TIMP1 (gene 7076)
Kind of experiment: BSK_hDFCGF_TIMP1: BioMAP Diversity Plus: hDFCGF Assay for TIMP metallopeptidase inhibitor 1 (TIMP1) Biomarker Activity (AID 2283062). The conditions noted are these: primary human foreskin fibroblasts; actives raise or lower the signal. On the procedure:
BSK_hDFCGF is a cell-based, multiplexed-readout assay that uses foreskin fibroblast, a human skin primary cell, with measurements taken at 24 hours after chemical dosing in a 96-well plate.BSK_hDFCGF_TIMP1 is an assay component measured in the BSK_hDFCGF assay. It measures TIMP-1 antibody related to regulation of gene expression using ELISA technology.Data from the assay component BSK_hDFCGF_TIMP1 was analyzed into 1 assay endpoint. This assay endpoint, BSK_hDFCGF_TIMP1, was analyzed with bidirectional fitting relative to DMSO as the negative control and baseline of activity. Using a type of binding reporter, gain or loss-of-signal activity can be used to understand changes in the signaling as they relate to the gene TIMP1. Furthermore, this assay endpoint can be referred to as a primary readout, because this assay has produced multiple assay endpoints where this one serves a signaling function. To generalize the intended target to other relatable targets, this assay endpoint is annotated to the protease inhibitor intended target family, where the subfamily is metalloproteinase inhibitor.
The levels of cell surface (or secreted, indicated by the prefix "s") biomarker endpoints were measured by ELISA. Overt cytotoxicity to cells in confluent adherent cultures (all systems other than the BT system) was assessed by measuring total protein levels using sulforhodamine B (SRB) staining in parallel cultures at the time of biomarker measurements, indicated as SRB endpoints. For proliferation assays for adherent cell types, individual cell types are cultured at sub-confluence and relative cell numbers quantified by SRB staining at time points optimized for each system (48 h: 3C and CASM3C systems; 72 h: BT and HDF3CGF systems; 96 h: SAg system). SRB was performed by staining cells with 0.1% SRB after fixation with 10% TCA and reading wells at 560 nm.Viability and proliferation of PBMC (T cells) was quantified by Alamar Blue reduction for the SAg and BT systems. For PBMC viability (referred to as PBMC Cytotoxicity within the assay endpoint names), cells were plated (75,000/well in a 96-well plate) and then chemical samples added for 1 h before addition of activators, SEB and TSST-1 (20 ng/mL final concentration each). Cells were incubated for 90 h. Then, Alamar Blue (20 uL/well) (Invitrogen, Cat DAL1100) was added for 6 h, and the plates were read with a fluorescence microplate reader at 546/580 nm (excitation/emission). For PBMC proliferation, cells were plated and activated as above but incubated for only 16 h prior to addition of Alamar Blue. Plates were read after 6 h.
As to `ClC(Cl)(Cl)c1ccccc1`, the outcome was inactive.
As to `CCCCc1ccccc1`, the result was inactive.
Still for that read-out and setting: as for `c1nc[nH]n1`, the entry is “inactive”.
Turning to `FC(F)(F)C(F)(C(F)(F)F)C(F)(F)C(F)(F)CC1CO1` (stereo not given), the result was inactive.
On the same count and under the same terms, the same measure for `ClC(Cl)c1ccccc1`: “inactive”; for `c1cc2c3c(cccc3c1)CC2`: “inactive”; for `[N-]=[N+]=[N-]`: “inactive”.
Regarding `COP(N)(=S)OC`, the result was inactive.
Still for that read-out and setting: as for `CCCCC(CC)COC(=O)c1c(Br)c(Br)c(Br)c(Br)c1C(=O)OCC(CC)CCCC` (stereo not given), the entry is “inactive”; as for `Nc1cc2c3c(c1)C(c1ccccc1)=N[C@@H](NC(=O)c1cccnc1)C(=O)N3CC2`, “inactive”.
Same read-out and setting: as for `CCOP(=S)(NC(C)C)Oc1ccccc1C(=O)OC(C)C` (stereo not given), the entry is “inactive”; as for `CCC(C)(C)c1ccc(O)cc1`, “inactive”.
`C=CC(=O)OCC(F)(F)C(F)F`: the half-maximal activity concentration (AC50) is 30 µM (active) and 31.7 µM (active).
With `O=C(O)C(F)(F)OC(F)(F)C(F)(F)OC(F)(F)C(=O)O`, the result was inactive.
`CC(C)Nc1ccc(Nc2ccccc2)cc1`: the AC50 is 6.56 µM (active).
With `COP(=O)(CCC(=O)NCO)OC`, the outcome was inactive.
On the same count and under the same terms, the same measure for `CCOP(=S)(S)OCC`: “inactive”; for `Nc1ccc([N+](=O)[O-])cc1Cl`: “inactive”; for `OCC(F)(F)OC(F)(F)C(F)(F)OC(F)(F)C(F)(F)OC(F)(F)F`: “inactive”.
In the case of `CCCCN(CCCC)SN(C)C(=O)Oc1cccc2c1OC(C)(C)C2`, the concentration at half-maximal activity (AC50) is 12.4 µM (active).
Take `CCC1(c2ccccc2)C(=O)N=C(O)NC1=O` (stereo not given): the result was inactive.
Same read-out and setting: the same measure for `CC(Cc1ccc(OCC(=O)O)cc1)NCC(O)c1csc(C(F)(F)F)n1` (stereo not given): “inactive”; for `CCCCOCCOP(=O)(OCCOCCCC)OCCOCCCC`: “inactive”.
Still for that read-out and setting: as for `O=S(=O)(F)C(F)(F)C(F)(F)C(F)(F)C(F)(F)C(F)(F)C(F)(F)C(F)(F)C(F)(F)F`, the entry is “inactive”; as for `COC(=O)C(F)(F)C(F)(F)OC(F)(C(F)(F)F)C(F)(F)OC(F)=C(F)F` (stereo not given), “inactive”.
The same measure, in the same setting: the same measure for `CCNc1nc(Cl)nc(NC(C)(C)C)n1`: “inactive”; for `Cc1ccc([N+](=O)[O-])cc1C`: “inactive”; for `O=C(O)C(F)(OC(F)(F)C(F)(F)C(F)(F)F)C(F)(F)F` (stereo not given): “inactive”.
Consider `CCCCN(CCCC)N=O`, for which the outcome was inactive.
In the case of `NC(=O)C(F)(F)C(F)(F)F`, the result was inactive.
For `ClC(Cl)=C(c1ccc(Cl)cc1)c1ccccc1Cl`, the half-maximal activity concentration (AC50) was 3.94 µM (active).
On the same count and under the same terms, the same measure for `ClC1=C(Cl)C2(Cl)C3C(Cl)C(Cl)CC3C1(Cl)C2(Cl)Cl` (stereo not given): 8.69 µM (active).
Turning to `OCC1CO1` (stereo not given), the result was inactive.
Still for that read-out and setting: the same measure for `CCOC(=O)c1ccccc1C(=O)OCC`: “inactive”; for `CCOc1ccc(C(C)(C)COCc2cccc(Oc3ccccc3)c2)cc1`: “inactive”.
As for `CCCCC(CC)COP(=O)(Oc1ccccc1)Oc1ccccc1` (stereo not given), the half-maximal activity concentration (AC50) was 5.46 µM (active).
With `CCOS(=O)(=O)OCC`, the result was inactive.
Same read-out and setting: the same measure for `O=C(O)C=CC(F)(C(F)(F)F)C(F)(F)F`: “inactive”; for `O=[N+]([O-])c1ccccc1`: “inactive”.
For `O=c1ssc(Cl)c1Cl`, the AC50 was 2.65 µM (active).

The values are drawn from PubChem BioAssay (EPA / NIEHS).
